# Measured values taken from publication PMC7862700, “An all-to-all approach to the identification of sequence-specific readers for epigenetic DNA modifications on cytosine”.
# Legend:
# Assay in all cases: DAPPL (digital affinity profiling via proximity ligation, sequencing); 10 mM Tris-HCl pH 7.5, 50 mM NaCl, 1 mM DTT, 4% glycerol, room temperature, 30 min; GST-TFs on glutathione beads, 16-mer random dsDNA library, 0.1% formaldehyde crosslink after washing; high values mean tight binding
# FEV = biological target: T1, FEV (Homo sapiens, UniProt Q99581 1-238); conditions: protein: recombinant; tags: N-terminal GST; dsDNA, one strand shown
# T1 sequence: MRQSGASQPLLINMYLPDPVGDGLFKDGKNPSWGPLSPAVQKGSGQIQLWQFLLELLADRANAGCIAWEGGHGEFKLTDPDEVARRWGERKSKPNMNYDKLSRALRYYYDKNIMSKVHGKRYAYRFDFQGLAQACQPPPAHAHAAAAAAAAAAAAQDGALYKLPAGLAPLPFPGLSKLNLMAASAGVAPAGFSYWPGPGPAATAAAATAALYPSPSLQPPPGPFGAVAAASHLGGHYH
# How it was run: (§1)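 Sequencing on an Illumina NextSeq500 followed washing, crosslinking with 0.1% formaldehyde, proximity ligation (BsaI/T4 ligase, 1 h, 37 °C) and PCR amplification of pools that had been incubated for 30 min at room temperature with 200 nmole of a random double-stranded 16-mer DNA library in Tris/NaCl/DTT/glycerol buffer. Each pool held DNA-barcoded human transcription factors, expressed in yeast as GST fusions and captured on glutathione beads, plus a tag-only sample. Binding signal is a hexamer's read frequency for a factor divided by its frequency in the tag-only sample.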
# ETV5 = ETV5 (Homo sapiens, UniProt P41161 1-510); conditions: protein: recombinant; tags: N-terminal GST; dsDNA, one strand shown
# How it was run: as §1
# HSF1 = HSF1 (Homo sapiens, UniProt Q00613 1-529); conditions: protein: recombinant; tags: N-terminal GST; chain copies: 3; dsDNA, one strand shown
# How it was run: as §1
# SPIC = biological target: T2, SPIC (Homo sapiens, UniProt Q8N5J4 1-248); conditions: protein: recombinant; tags: N-terminal GST; dsDNA, one strand shown
# T2 sequence: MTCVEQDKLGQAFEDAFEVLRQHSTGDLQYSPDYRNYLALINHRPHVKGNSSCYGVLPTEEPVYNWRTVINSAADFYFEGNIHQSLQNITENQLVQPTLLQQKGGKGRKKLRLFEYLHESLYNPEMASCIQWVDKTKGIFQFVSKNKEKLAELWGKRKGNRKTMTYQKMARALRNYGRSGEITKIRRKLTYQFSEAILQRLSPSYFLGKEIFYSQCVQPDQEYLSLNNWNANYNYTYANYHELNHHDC
# How it was run: as §1
# ELF4 = ELF4 (Homo sapiens, UniProt Q99607 1-663); conditions: protein: recombinant; tags: N-terminal GST; dsDNA, one strand shown
# How it was run: as §1
# ELK4 = biological target: T3, ELK4 (Homo sapiens, UniProt P28324-2 1-405); conditions: protein: recombinant; tags: N-terminal GST; dsDNA, one strand shown
# T3 sequence: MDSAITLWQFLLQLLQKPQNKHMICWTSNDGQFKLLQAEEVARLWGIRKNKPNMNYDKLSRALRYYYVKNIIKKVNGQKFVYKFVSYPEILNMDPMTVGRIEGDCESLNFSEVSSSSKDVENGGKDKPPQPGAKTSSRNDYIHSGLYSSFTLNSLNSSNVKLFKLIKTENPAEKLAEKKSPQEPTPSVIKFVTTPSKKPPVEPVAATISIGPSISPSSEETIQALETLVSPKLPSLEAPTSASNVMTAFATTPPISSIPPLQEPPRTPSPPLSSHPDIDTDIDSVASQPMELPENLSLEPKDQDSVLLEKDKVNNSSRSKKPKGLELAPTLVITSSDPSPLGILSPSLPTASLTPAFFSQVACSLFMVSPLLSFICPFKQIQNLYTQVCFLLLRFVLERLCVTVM
# How it was run: as §1
# ETV2 = biological target: T4, ETV2 (Homo sapiens, UniProt O00321 1-342); conditions: protein: recombinant; tags: N-terminal GST; dsDNA, one strand shown
# T4 sequence: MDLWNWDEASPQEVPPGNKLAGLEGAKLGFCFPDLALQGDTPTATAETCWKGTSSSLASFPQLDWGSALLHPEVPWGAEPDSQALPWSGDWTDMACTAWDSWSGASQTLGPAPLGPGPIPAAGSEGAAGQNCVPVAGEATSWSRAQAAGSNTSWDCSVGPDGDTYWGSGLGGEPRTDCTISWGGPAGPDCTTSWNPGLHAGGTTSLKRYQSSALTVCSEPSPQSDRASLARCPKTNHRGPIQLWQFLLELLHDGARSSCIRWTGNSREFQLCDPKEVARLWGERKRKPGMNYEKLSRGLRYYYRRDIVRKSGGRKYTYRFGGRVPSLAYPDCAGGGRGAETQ
# How it was run: as §1
# ELF3 = biological target: T5, ELF3 (Homo sapiens, UniProt P78545 1-371); conditions: protein: recombinant; tags: N-terminal GST; dsDNA, one strand shown
# T5 sequence: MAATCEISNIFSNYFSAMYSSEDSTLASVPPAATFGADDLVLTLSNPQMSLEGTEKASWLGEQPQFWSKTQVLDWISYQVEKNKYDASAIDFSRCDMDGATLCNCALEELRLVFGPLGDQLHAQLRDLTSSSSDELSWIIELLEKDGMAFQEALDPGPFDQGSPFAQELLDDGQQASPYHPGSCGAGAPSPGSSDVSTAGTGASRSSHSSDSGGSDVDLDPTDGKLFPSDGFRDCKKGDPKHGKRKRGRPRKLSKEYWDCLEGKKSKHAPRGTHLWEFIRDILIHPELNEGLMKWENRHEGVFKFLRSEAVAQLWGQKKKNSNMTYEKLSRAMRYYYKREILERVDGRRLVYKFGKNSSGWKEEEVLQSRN
# How it was run: as §1
# CRX = CRX (Homo sapiens, UniProt O43186 1-299); conditions: protein: recombinant; tags: N-terminal GST; dsDNA, one strand shown
# How it was run: as §1
# ETV1 = ETV1 (Homo sapiens, UniProt P50549 1-477); conditions: protein: recombinant; tags: N-terminal GST; dsDNA, one strand shown
# How it was run: as §1
# ERF = biological target: T6, ERF (Homo sapiens, UniProt P50548 1-548); conditions: protein: recombinant; tags: N-terminal GST; dsDNA, one strand shown
# T6 sequence: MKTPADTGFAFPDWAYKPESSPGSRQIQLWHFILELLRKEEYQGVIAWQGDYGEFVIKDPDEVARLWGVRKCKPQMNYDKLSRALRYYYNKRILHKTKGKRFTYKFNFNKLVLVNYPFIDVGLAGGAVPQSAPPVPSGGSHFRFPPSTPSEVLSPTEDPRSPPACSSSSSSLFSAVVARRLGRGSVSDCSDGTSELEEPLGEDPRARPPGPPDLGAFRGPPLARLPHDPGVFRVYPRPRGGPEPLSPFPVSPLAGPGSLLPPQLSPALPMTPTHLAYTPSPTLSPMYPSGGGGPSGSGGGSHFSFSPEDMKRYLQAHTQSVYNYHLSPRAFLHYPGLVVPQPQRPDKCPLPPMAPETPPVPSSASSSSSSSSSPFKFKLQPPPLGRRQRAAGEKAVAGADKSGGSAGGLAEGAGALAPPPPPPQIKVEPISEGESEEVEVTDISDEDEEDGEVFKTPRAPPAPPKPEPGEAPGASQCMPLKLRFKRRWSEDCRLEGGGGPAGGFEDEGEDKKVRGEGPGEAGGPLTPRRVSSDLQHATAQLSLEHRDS
# How it was run: as §1
# ETV3L = biological target: T7, ETV3L (Homo sapiens, UniProt Q6ZN32 1-361); conditions: protein: recombinant; tags: N-terminal GST; dsDNA, one strand shown
# T7 sequence: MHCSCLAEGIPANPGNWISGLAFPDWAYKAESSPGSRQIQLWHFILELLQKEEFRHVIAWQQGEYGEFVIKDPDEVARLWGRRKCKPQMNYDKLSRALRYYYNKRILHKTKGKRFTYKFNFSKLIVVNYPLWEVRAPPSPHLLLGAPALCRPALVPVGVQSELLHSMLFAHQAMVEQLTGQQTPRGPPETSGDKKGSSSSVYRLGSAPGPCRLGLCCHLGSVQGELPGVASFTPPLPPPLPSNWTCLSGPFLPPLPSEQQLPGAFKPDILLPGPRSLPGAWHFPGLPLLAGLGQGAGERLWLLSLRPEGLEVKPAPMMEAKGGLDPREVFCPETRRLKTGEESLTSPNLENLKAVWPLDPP
# How it was run: as §1
# ETS2 = biological target: T8, ETS2 (Homo sapiens, UniProt P15036 1-469); conditions: protein: recombinant; tags: N-terminal GST; dsDNA, one strand shown
# T8 sequence: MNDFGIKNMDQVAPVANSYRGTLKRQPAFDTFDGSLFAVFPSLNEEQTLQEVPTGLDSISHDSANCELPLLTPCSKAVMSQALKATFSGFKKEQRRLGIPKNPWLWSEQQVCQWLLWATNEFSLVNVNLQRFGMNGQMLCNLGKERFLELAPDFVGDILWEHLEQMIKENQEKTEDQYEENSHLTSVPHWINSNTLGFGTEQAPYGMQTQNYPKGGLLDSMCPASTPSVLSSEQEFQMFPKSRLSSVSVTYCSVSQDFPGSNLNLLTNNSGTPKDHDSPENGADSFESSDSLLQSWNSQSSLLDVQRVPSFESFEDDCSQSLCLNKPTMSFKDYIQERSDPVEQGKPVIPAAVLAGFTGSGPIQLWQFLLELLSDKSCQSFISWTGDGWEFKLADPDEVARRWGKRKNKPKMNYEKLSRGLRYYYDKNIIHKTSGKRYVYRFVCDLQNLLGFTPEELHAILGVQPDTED
# How it was run: as §1
# SPDEF = biological target: T9, SPDEF (Homo sapiens, UniProt O95238 1-335); conditions: protein: recombinant; tags: N-terminal GST; dsDNA, one strand shown
# T9 sequence: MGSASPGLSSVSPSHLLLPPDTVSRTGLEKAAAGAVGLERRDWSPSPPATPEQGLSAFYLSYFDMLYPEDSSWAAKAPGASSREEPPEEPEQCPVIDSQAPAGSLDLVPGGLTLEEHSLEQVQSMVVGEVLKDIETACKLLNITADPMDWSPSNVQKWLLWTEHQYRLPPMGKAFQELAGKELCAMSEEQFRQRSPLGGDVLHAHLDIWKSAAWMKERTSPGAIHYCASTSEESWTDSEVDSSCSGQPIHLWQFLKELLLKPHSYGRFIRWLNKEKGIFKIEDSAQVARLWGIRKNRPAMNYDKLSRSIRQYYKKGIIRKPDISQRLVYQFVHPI
# How it was run: as §1
# ETV7 = biological target: T10, ETV7 (Homo sapiens, UniProt Q9Y603 1-341); conditions: protein: recombinant; tags: N-terminal GST; dsDNA, one strand shown
# T10 sequence: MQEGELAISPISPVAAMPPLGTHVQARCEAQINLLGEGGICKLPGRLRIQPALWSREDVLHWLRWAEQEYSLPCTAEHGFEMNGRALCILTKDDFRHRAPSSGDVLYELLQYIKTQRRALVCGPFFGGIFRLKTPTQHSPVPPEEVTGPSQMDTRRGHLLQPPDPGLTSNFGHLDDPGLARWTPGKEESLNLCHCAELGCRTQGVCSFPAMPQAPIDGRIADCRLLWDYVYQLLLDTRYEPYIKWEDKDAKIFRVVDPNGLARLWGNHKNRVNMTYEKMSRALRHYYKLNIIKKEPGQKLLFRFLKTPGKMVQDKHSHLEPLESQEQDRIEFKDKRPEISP
# How it was run: as §1
# ELF5 = biological target: T11, ELF5 (Homo sapiens, UniProt Q9UKW6-2 1-255); conditions: protein: recombinant; tags: N-terminal GST; dsDNA, one strand shown
# T11 sequence: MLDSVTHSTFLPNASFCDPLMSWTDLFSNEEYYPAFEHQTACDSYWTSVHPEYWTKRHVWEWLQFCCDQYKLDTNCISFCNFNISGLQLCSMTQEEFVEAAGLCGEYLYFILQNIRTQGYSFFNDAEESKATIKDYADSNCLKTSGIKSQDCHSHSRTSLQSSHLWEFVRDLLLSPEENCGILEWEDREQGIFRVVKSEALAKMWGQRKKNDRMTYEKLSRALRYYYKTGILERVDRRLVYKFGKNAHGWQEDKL
# How it was run: as §1
# ETV3 = biological target: T12, ETV3 (Homo sapiens, UniProt P41162-2 1-143); conditions: protein: recombinant; tags: N-terminal GST; dsDNA, one strand shown
# T12 sequence: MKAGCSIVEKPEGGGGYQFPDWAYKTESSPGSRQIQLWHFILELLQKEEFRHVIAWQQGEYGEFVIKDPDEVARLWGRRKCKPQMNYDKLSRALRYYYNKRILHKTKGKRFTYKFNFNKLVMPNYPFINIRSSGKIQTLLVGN
# How it was run: as §1
# ETV6 = ETV6 (Homo sapiens, UniProt P41212 1-452); conditions: protein: recombinant; tags: N-terminal GST; dsDNA, one strand shown
# How it was run: as §1
# HSF1, sequence (Q00613 whole entry): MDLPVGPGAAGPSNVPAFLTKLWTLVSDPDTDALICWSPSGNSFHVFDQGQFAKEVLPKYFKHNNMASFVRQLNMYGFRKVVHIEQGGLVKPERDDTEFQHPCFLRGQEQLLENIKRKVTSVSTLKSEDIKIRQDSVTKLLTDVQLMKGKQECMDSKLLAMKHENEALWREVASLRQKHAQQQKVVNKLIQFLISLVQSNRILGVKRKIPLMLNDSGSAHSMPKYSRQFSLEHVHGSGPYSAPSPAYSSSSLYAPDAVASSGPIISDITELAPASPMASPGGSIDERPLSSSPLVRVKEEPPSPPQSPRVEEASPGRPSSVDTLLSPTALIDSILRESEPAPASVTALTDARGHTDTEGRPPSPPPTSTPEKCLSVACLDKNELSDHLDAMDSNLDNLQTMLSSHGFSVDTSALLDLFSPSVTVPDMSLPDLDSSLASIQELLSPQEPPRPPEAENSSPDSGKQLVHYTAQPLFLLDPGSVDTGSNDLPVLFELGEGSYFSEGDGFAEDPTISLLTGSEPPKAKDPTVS
# ETV1, sequence (P50549 whole entry): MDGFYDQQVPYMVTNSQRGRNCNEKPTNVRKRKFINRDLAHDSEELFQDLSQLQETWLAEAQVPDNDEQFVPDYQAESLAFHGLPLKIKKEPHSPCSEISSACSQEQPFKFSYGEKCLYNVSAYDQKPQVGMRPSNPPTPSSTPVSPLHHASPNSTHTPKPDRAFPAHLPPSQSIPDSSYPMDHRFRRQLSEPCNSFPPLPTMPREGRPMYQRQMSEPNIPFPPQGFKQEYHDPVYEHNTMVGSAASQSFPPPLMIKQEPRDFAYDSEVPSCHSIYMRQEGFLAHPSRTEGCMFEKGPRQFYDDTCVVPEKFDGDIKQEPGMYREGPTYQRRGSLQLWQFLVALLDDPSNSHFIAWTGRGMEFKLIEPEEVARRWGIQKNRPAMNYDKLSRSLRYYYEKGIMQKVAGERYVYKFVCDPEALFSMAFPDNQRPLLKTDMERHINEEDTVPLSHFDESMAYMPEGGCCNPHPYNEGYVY
# ETV5, sequence (P41161 whole entry): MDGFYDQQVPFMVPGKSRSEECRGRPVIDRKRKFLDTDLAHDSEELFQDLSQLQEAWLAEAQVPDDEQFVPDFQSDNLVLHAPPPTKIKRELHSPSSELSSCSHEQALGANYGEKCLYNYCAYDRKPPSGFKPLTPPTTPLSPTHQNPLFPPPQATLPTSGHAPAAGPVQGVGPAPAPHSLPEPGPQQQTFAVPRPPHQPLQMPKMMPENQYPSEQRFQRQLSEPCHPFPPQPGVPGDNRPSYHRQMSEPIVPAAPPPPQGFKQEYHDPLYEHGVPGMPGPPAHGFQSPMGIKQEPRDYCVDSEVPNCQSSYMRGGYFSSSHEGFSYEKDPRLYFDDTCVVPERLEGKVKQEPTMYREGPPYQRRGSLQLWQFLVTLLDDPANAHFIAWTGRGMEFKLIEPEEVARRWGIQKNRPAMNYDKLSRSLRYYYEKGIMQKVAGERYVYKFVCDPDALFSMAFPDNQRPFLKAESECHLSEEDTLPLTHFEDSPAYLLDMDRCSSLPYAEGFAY
# CRX, sequence (O43186 whole entry): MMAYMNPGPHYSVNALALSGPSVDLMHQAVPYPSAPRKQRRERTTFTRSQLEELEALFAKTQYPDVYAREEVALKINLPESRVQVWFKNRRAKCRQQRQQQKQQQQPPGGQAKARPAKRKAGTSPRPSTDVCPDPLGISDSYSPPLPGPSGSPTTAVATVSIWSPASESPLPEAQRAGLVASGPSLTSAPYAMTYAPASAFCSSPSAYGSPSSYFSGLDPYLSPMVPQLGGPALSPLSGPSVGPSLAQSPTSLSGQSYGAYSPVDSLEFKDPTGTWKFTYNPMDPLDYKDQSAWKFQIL
# ELF4, sequence (Q99607 whole entry): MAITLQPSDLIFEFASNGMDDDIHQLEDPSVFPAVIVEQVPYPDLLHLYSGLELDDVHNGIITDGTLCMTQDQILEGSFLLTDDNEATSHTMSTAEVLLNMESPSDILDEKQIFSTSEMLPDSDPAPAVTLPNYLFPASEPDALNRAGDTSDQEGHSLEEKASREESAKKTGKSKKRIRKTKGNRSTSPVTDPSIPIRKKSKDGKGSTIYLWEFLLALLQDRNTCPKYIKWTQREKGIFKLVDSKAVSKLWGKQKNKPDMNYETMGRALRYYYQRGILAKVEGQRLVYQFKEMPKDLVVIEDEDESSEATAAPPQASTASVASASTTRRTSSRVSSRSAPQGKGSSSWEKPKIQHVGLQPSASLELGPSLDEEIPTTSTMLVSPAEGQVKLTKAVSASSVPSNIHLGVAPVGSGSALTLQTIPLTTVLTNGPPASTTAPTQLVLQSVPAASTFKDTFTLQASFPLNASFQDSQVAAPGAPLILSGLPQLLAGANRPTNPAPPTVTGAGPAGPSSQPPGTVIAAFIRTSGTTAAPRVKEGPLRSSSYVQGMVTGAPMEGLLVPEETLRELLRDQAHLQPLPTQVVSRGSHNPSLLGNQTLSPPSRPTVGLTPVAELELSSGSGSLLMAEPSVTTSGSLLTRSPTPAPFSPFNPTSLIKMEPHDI
# ETV6, sequence (P41212 whole entry): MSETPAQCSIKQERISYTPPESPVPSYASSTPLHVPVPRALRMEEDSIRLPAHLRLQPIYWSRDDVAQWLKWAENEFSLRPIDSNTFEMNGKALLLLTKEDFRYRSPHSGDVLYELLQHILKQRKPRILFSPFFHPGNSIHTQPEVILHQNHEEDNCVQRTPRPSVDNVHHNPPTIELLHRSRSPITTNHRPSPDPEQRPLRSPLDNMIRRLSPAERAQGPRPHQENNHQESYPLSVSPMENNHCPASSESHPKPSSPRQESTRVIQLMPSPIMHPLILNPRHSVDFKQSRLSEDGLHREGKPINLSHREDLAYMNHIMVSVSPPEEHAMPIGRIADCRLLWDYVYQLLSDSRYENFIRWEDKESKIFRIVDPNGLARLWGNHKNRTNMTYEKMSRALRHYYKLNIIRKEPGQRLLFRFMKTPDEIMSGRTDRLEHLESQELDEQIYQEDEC
sequence,measurement,setting,value
ACCAAT,binding signal,FEV,"1.25 fold enrichment (6-mer frequency, TF over GST control)"
same,binding signal,ETV5,"1.24 fold enrichment (6-mer frequency, TF over GST control)"
same,binding signal,HSF1,"1.16 fold enrichment (6-mer frequency, TF over GST control)"
same,binding signal,SPIC,"1.31 fold enrichment (6-mer frequency, TF over GST control)"
same,binding signal,ELF4,"1.38 fold enrichment (6-mer frequency, TF over GST control)"
same,binding signal,ELK4,"1.35 fold enrichment (6-mer frequency, TF over GST control)"
same,binding signal,ETV2,"1.13 fold enrichment (6-mer frequency, TF over GST control)"
same,binding signal,ELF3,"1.28 fold enrichment (6-mer frequency, TF over GST control)"
same,binding signal,CRX,"1.16 fold enrichment (6-mer frequency, TF over GST control)"
same,binding signal,ETV1,"1.3 fold enrichment (6-mer frequency, TF over GST control)"
same,binding signal,ERF,"1.32 fold enrichment (6-mer frequency, TF over GST control)"
same,binding signal,ETV3L,"1.28 fold enrichment (6-mer frequency, TF over GST control)"
same,binding signal,ETS2,"1.39 fold enrichment (6-mer frequency, TF over GST control)"
same,binding signal,SPDEF,"1.24 fold enrichment (6-mer frequency, TF over GST control)"
same,binding signal,ETV7,"1.29 fold enrichment (6-mer frequency, TF over GST control)"
same,binding signal,ELF5,"1.23 fold enrichment (6-mer frequency, TF over GST control)"
same,binding signal,ETV3,"1.29 fold enrichment (6-mer frequency, TF over GST control)"
same,binding signal,ETV6,"1.34 fold enrichment (6-mer frequency, TF over GST control)"
